TAG inh: inhibitors of triacylglycerol accumulation, primary screen, cell-based, uHTS, fluorescence, H9c2; H9c2 cells, Nile Red lipid (TAG) fluorescence; cells loaded with 200 µM oleic acid; inhibition, % at 12.5 µM; 0.66% of 230,000 active;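 active = pattern-corrected inhibition of lipid staining of at least 50% with the nuclear-stain viability signal not falling by more than 50%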;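 also: 0% = DMSO wells and 100% = triacsin C control wells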
CRFR2-BP ag: agonists of CRF-BP/CRF-R2 complex, primary screen, cell-based, HEK293, calcium dye fluorescence, uHTS | CRF-binding protein / CRF receptor 2 complex (human) | calcium dye fluorescence (FLIPR); percent of saturating CRF peptide response | activation, % at 13.2 µM | 0.46% of 350,000 active | AID 588473, 2011;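 active = activation of at least 50%, plus an integration ratio under a set limit after plate pattern correction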;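 also: plate controls were neutral control wells without compound for no effect and CRF at EC100 for full effect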
H9c2 protect: cardioprotection against H2O2-induced cell death, primary screen, uHTS, H9c2 cells, ATPLite luminescence; protection from H2O2 cell death, % at 20 µM; H9c2 cardiomyocytes, H2O2 injury protection, 2 h; 0.63% of 360,000 active; AID 588492, 2011;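 active = compounds giving at least 50% protection of heart cells from peroxide-induced death in the single-dose screen, raw or plate-pattern-corrected value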;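 also: 0% = DMSO wells with peroxide and 100% = DMSO wells without peroxide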
iPSC survival up: enhancers of single-cell hiPSC survival, primary screen, ATPlite luminescence. survival enhancement, % at 20 µM. 0.044% of 360,000 active. 100% = ROCK inhibitor wells, 0% = DMSO. AID 602274, 2012; in the data active = survival enhancement above about 18%;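 also: cells exposed to compounds for 16 hours before the ATP read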
CRFR2-BP antag: antagonists of CRF-BP/CRF-R2 complex, primary screen, cell-based, HEK293, calcium dye fluorescence, uHTS | CRF-induced calcium fluorescence | inhibition, % at 11.8 µM | 0.59% of 350,000 active;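 active = inhibition of the ligand-induced calcium signal above about 50% at the single tested concentration, limit read from the data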
SKN-1 inh: suppressors of acrylamide-induced Pgst-4::GFP reporter in worms, primary screen, SKN-1 inhibitor project, whole organism, uHTS, GFP/RFP fluorescence ratio, strain VP596 | inhibition, % at 21.8 µM | C. elegans VP596 Pgst-4::GFP/RFP ratio, 24 h | 0.49% of 360,000 active;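 active = interference check ratio from 0.5 to 1.5 plus GFP to RFP signal ratio inhibition reaching or exceeding a fixed threshold, cut at about 30% in these data, passing the limit was not always enough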
H9c2 TAG conf: triacylglycerol accumulation inhibitors, retest, confirmation, cell-based, single concentration, Nile Red fluorescence, H9c2; shares compounds with TAG inh; H9c2 lipid accumulation; cells loaded with 200 µM oleic acid; inhibition, % at 12.5 µM; 71% of 990 active;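 active = mean inhibition across replicates of 40% or more; inactive = mean inhibition below 40%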;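 also: plate controls were DMSO only wells for no effect and Triacsin C treated wells for full effect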
Starred values were filed as active, the others as inactive. Hits are enriched below; roughly 2.5% of the tested compounds scored in any of these assays.

Results for COc1cc2sc(-c3ccccc3OC)c(-c3ccc(OCCN4CCCCC4)cc3)c2cc1OC ?
TAG inh: 81*; CRFR2-BP ag: -1; H9c2 protect: -22; iPSC survival up: -4; CRFR2-BP antag: -14; SKN-1 inh: -13

Results for COc1ccc2nc3cc([N+](=O)[O-])ccc3c(NNc3ccc([N+](=O)[O-])cc3)c2c1 ?
TAG inh: 50*; CRFR2-BP ag: -1; H9c2 protect: -2; iPSC survival up: 1; CRFR2-BP antag: -6; SKN-1 inh: -2; H9c2 TAG conf: 44*

What do the screens show for `CSc1nc(N(C)NC(=O)c2ccc(Cl)cc2)c2ccccc2n1`?
TAG inh: 65*; CRFR2-BP ag: -1; H9c2 protect: -14; iPSC survival up: -2; CRFR2-BP antag: 3; SKN-1 inh: -10; H9c2 TAG conf: 66*

What do the screens show for `CCCc1[nH]n(-c2ccc([N+](=O)[O-])cc2)c(=O)c1C=NCCc1c[nH]c2ccccc12`?
TAG inh: 63*; CRFR2-BP ag: 0; H9c2 protect: -18; iPSC survival up: 0; CRFR2-BP antag: 11; SKN-1 inh: 9; H9c2 TAG conf: 65*

How did O=C(N/N=C/c1ccc(Cl)cc1)c1sccc1OCc1ccc(F)cc1 do in these assays?
TAG inh: 50*; CRFR2-BP ag: 1; H9c2 protect: -18; iPSC survival up: -2; CRFR2-BP antag: -19; SKN-1 inh: 5; H9c2 TAG conf: 54*

What do the screens show for `COc1ccc(CCNC(=O)Cc2cc(OCc3ccccc3)c(OC)cc2[N+](=O)[O-])cc1OC`?
TAG inh: 63*; CRFR2-BP ag: 0; H9c2 protect: 8; iPSC survival up: 0; CRFR2-BP antag: 3; SKN-1 inh: 8; H9c2 TAG conf: 33

Results for CC(C)(C)OC(=O)[C@H](Cc1ccccc1)NC(=O)c1ncn2c1c(=O)[nH]c1ccc(Br)cc12 ?
TAG inh: 65*; CRFR2-BP ag: -2; H9c2 protect: 14; iPSC survival up: 3; CRFR2-BP antag: 10; SKN-1 inh: 9; H9c2 TAG conf: 77*

What do the screens show for `Cn1c(N)c(C(=O)COC(=O)c2ccc([N+](=O)[O-])o2)c(=O)n(C)c1=O`?
TAG inh: 88*; CRFR2-BP ag: -2; H9c2 protect: 19; iPSC survival up: 0; CRFR2-BP antag: -13; SKN-1 inh: -6; H9c2 TAG conf: 101*

What do the screens show for `CC(NC(=O)Cn1nc(-c2ccccc2)c2ccccc2c1=O)c1ccccc1` (stereo not drawn)?
TAG inh: 24; CRFR2-BP ag: -4; H9c2 protect: 9; iPSC survival up: -1; CRFR2-BP antag: 25; SKN-1 inh: 13

What do the screens show for `CCCCNC(=O)CSc1nc2ccc(Nc3nc(N4CCOCC4)nc(N4CCOCC4)n3)cc2s1`?
TAG inh: 57*; CRFR2-BP ag: 0; H9c2 protect: 22; iPSC survival up: -1; CRFR2-BP antag: 17; SKN-1 inh: -1; H9c2 TAG conf: -3

Results for Cc1nnc(SCC(=O)Nc2cc(Cl)ccc2Cl)n1CC1CCCO1 (stereo not drawn) ?
CRFR2-BP ag: 0; H9c2 protect: 4; iPSC survival up: 0; CRFR2-BP antag: 3; SKN-1 inh: 16

What do the screens show for `Nc1cc(=O)[nH]c(SCC(=O)Nc2cccc(S(=O)(=O)N3CCCCC3)c2)n1`?
TAG inh: -23; CRFR2-BP ag: -1; H9c2 protect: 2; iPSC survival up: -4; CRFR2-BP antag: 6; SKN-1 inh: 1

Results for Cc1ccc(F)cc1NC(=O)CSc1nc(Nc2ccccc2)nc(N2CCOCC2)n1 ?
TAG inh: 43; CRFR2-BP ag: 0; H9c2 protect: -2; iPSC survival up: 0; CRFR2-BP antag: -6; SKN-1 inh: 7

Results for O=C(Nc1ccc(N2CCOCC2)cc1)c1ccc2nc(-c3ccco3)c(-c3ccco3)nc2c1 ?
CRFR2-BP ag: -1; H9c2 protect: 0; iPSC survival up: 2; CRFR2-BP antag: 2; SKN-1 inh: 5

How did COc1cc(-c2noc(C)c2C(=O)NCc2ccc3c(c2)OCO3)cc(OC)c1OC do in these assays?
TAG inh: -18; CRFR2-BP ag: -1; H9c2 protect: 7; iPSC survival up: 2; CRFR2-BP antag: 7; SKN-1 inh: 2

Results for Cc1ccccc1OCCC(=O)Nc1ccc(S(=O)(=O)N2CCCC2)cc1 ?
TAG inh: 1; CRFR2-BP ag: 2; H9c2 protect: -3; iPSC survival up: 2; CRFR2-BP antag: 13; SKN-1 inh: 28

What do the screens show for `CCOc1ccc(Oc2ccc(NS(=O)(=O)c3ccc(CCC(=O)O)cc3)cc2)cc1`?
TAG inh: 13; CRFR2-BP ag: 0; H9c2 protect: -2; iPSC survival up: 6; CRFR2-BP antag: -6; SKN-1 inh: -9

What do the screens show for `O=c1nc(N/N=C/C=C/c2ccccc2)cn[nH]1`?
TAG inh: 64*; CRFR2-BP ag: 1; H9c2 protect: -5; iPSC survival up: 0; CRFR2-BP antag: 98*; SKN-1 inh: -1; H9c2 TAG conf: -7

What do the screens show for `O=C(Nc1cccc(Cl)c1)c1nc[nH]c1C(=O)NCCCNC(=O)c1[nH]cnc1C(=O)Nc1cccc(Cl)c1`?
TAG inh: 70*; CRFR2-BP ag: 4; H9c2 protect: 80*; iPSC survival up: -2; CRFR2-BP antag: -1; SKN-1 inh: 0; H9c2 TAG conf: 85*

How did COc1ccc(S(=O)(=O)N(C)C[C@@H]2OCCCC[C@H](C)Oc3ccc(NC(=O)Nc4ccc(C(F)(F)F)cc4)cc3C(=O)N([C@H](C)CO)C[C@H]2C)cc1 do in these assays?
TAG inh: 59*; CRFR2-BP ag: 5; H9c2 protect: -14; iPSC survival up: -5; CRFR2-BP antag: 14; SKN-1 inh: 0; H9c2 TAG conf: 44*

What do the screens show for `Cc1cn([C@H]2C[C@H](O)[C@@H](CNCc3cnc(N4CCOCC4)s3)O2)c(=O)[nH]c1=O`?
TAG inh: 6; CRFR2-BP ag: -2; H9c2 protect: -5; iPSC survival up: -1; CRFR2-BP antag: 7; SKN-1 inh: -2

Results for CC1(C)CC(NC(=O)c2ccc(Br)o2)CC(C)(C)N1 ?
CRFR2-BP ag: 0; H9c2 protect: 6; iPSC survival up: 0; CRFR2-BP antag: 0; SKN-1 inh: 27

Results for COc1cc(C2c3cc4c(cc3OC(C)(N3CCCC3)C2C)OCO4)cc(OC)c1OC (stereo not drawn) ?
TAG inh: 56*; CRFR2-BP ag: 2; H9c2 protect: 7; iPSC survival up: -2; CRFR2-BP antag: 10; SKN-1 inh: 1; H9c2 TAG conf: 56*
